The subject of this experiment is DHL-10. Kind of experiment: apoptosis induction in cancer cell lines, late-stage follow-up, mechanism study for MCL1-BIM inhibitor project, imaging, DAPI staining, cell line panel, probe (AID 624396). Particulars: DAPI nuclear morphology.

For one compound, outcome results are on record in PubChem BioAssay AID624396 (The Scripps Research Institute Molecular Screening Center, 2012).

The structures appear in SMILES notation. Active and inactive are the calls of the source.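 The calls were made as follows: active = over 15% of cells apoptotic at 25 µM, or half-maximal dose of 10 µM or lower; inactive = the rest.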

As for `CCN1CCN(C(c2ccc(C(F)(F)F)cc2)c2ccc3cccnc3c2O)CC1` (stereo unspecified), the compound was called inactive.
